PubChem BioAssay AID463254 (National Center for Advancing Translational Sciences (NCATS), 2010)
Among all 330,000 compounds or so, about 40 (0.01%) were called active. Calls follow the shape of the dose curve; as a rule, active = well fitted inhibition curve with a large enough effect; inconclusive = small, poorly fitted or top-dose-only effect, or effect the other way; inactive = flat fitted curve, though single readings scatter. This excerpt belongs to a sample that is enriched for actives.

Biological target: Ubiquitin carboxyl-terminal hydrolase 2 (Homo sapiens) (UniProt O75604)
Sequence (O75604 whole entry, looked up): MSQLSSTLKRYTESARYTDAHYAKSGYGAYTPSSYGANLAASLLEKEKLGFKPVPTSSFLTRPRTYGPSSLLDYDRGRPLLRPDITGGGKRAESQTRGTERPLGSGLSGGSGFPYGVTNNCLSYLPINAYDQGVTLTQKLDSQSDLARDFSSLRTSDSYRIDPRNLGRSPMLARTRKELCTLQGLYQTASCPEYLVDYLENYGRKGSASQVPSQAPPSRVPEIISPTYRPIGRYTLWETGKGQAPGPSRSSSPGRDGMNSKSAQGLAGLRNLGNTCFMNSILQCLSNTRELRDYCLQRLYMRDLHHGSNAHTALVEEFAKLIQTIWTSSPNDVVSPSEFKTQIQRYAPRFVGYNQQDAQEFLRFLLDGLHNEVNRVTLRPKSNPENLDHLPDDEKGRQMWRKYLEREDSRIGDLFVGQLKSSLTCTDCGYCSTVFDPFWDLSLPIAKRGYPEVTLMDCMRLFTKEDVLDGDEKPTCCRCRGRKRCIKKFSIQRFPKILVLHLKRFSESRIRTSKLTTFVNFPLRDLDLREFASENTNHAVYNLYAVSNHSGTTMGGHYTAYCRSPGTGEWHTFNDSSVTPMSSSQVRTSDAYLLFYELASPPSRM
Assay: qHTS Assay for Inhibitors of Ubiquitin-specific Protease USP2a Using CHOP2 as the Reporter;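 as to activity change, negative = inhibition: plate controls were DMSO wells for no effect and full inhibition by NEM control for full effect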
Conditions: USP2 core, Ub-CHOP2 coupled fluorogenic reporter, 485/531; series mostly up to 38.3 µM; activity change, negative = inhibition: at the top concentration
Text: NIH Molecular Libraries Screening Centers Network [MLSCN] NIH Chemical Genomics Center [NCGC] MLSCN Grant: XO1-MH079852-01 PI Name: Nicholson, Ben. Progenra Inc, Malvern, PA NCGC Assay Overview: Homeostasis of cellular proteins is maintained through a combination of synthesis and degradation. The pathway that accounts for the majority of protein degradation is the ubiquitin-proteasomal pathway. Ubiquitin (Ub) is highly conserved in all cells and the generation of a multi-Ub chain typically targets proteins for degradation by the proteasome. However, ubiquitination is highly reversible and dynamic. Deubiquitination, the reverse process, is catalyzed through the action of enzymes referred to as isopeptidases or deubiquitinating enzymes (DUBs). This group of enzymes is collectively responsible for maintaining adequate pools of free ubiquitin and regulating the ubiquitination status of cellular proteins. The class of DUBs referred to as the ubiquitin-specific proteases (USP) family functions endoproteolytically to cleave Ub chains from a wide range of protein substrates. USP2a deubiquitinates fatty acid synthase (FASN) which has recently been identified as an emerging oncology target. To identify inhibitors of USP2a a cell-free assay was employed. […] The reporter enzyme chosen is an enterokinase called CHOP2, which is activated when the Ub is cleaved by USP2. The free and now activated reporter can subsequently act on its reporter substrate. Thus, this coupled assay gives a fluorescent read-out at excitation/emission wavelengths of 485/531. The assay was developed by Progenra, Inc. and has been licensed for sale by LifeSensors, Inc. as Ub-CHOP2-Reporter-Kit (#PR1101).
NCGC Assay Protocol Summary: The assay buffer, prepared fresh at the day of the assay, contains 20mM Tris-HCl pH 8.0, 2mM CaCl2, 2mM beta-Mercaptoethanol, 0.05% CHAPS. 3ul of 20nM (10nM final) USP2 core, which is stored on ice, is dispensed into a medium-binding black solid Kalypsys 1,536 well plate using the Kalypsys dispenser. The assay plate is then pinned with 23nL compound with the Kalypsys pintool in columns 5-48. The controls are pinned as follows: column 1 two-fold dilutions of 2M NEM in duplicate; column 2 2M NEM (final concentration 38.2mM); column 3&4 DMSO. The assay plate is incubated at RT for 30min. Subsequently, 1.5uL of 100nM (25nM final) Ub-CHOP2 and 1.5uL of 100nM (25nM final) Reporter Substrate (both stored on ice and protected from light) were dispensed into the plate using the Kalypsys dispenser. Plates were read after 60min RT incubation on a ViewLux (Perkin Elmer) plate reader using the following wavelengths Ex 485nm /Em 531nm. Data were normalized to the to AC100 inhibition (NEM). Concentration-response curves were fitted to the normalized data and the concentration-response curves were then classified based on curve quality (r2), response magnitude and degree of measured activity. The time zero reading was used to flag fluorescence artifacts. Keywords: ubiquitination, deubiquitination, proteases, profluorescent, MLSMR, MLPCN, NIH Roadmap, qHTS, NCGC
Potency is read from the fitted curve at half-maximal effect.

Activity change, negative = inhibition, inactive:
CSc1nc(-c2ccco2)nn1C(=O)c1ccccc1Cl -0.762%
Cc1ccc(NC(=O)N2CCC(O)(c3cccnc3)CC2)cc1 0.367%
CC(=O)c1ccc(NC(=O)C2CCCN2S(=O)(=O)c2cccs2)cc1 (configuration not stated) -0.28%
CSc1ncc(C(=O)Nc2ccc(C)cc2C)c(C)n1 1.33%
C=CCn1cc(Cl)cc(C(=O)Nc2ccccc2)c1=O 3.83%
O=C(CCS(=O)(=O)c1ccccc1Cl)Nc1ccc(S(=O)(=O)Nc2ncccn2)cc1 7.43%
CC(C)Cc1nn2c(=O)cc(O)nc2s1 2.15%
Cc1c(C)c(C)c(S(=O)(=O)NCCc2ccccn2)c(C)c1C 2.74%
CC1(C)CC(=O)c2cc(OCC(=O)NCC3CCCO3)ccc2O1 (configuration not stated) 0.36%
CN(C)/C=C(/C(=O)c1ccc(Cl)cc1)S(=O)(=O)c1ccccc1 -12.8%
CN(CCO)c1ccc(/C=N/Nc2nncc3ccccc23)cc1 4.48%
CCC(C)NC(=O)C1CCC(=O)N1Cc1ccc(C)cc1 (configuration not stated) 0.93%
COc1ccccc1-n1c(C)nc2cc(C(=O)NCc3ccc4c(c3)OCO4)ccc21 -4.97%
CCN(CC)C(=O)CSC(Nc1cccc(F)c1)=C(C#N)C#N -1.62%
CC(C)c1ccc(-c2noc(C3CCCN(S(C)(=O)=O)C3)n2)cc1 (configuration not stated) -7.49%
CCC(C)N1CC(=O)N2Cc3[nH]c4ccccc4c3C[C@H]2C1=O (some centres not stated) 0.217%
COc1ccc2c(c1OC)C(=O)c1ccccc1C2=O 3.96%
Cc1ccc(C(=O)Nc2nnc(C3=COCCO3)o2)cc1C 2.21%
CCCOc1ccc(CN(CCO)CCO)cc1C(=O)OC -0.629%
COc1ccc(C(c2nnnn2C2CCCCC2)N2CCN(c3ccccc3F)CC2)cc1 (configuration not stated) -0.313%
O=[N+]([O-])c1cc([N+](=O)[O-])c2cccnc2c1O -3.58%
CCOc1ccc(NS(=O)(=O)c2ccc(C(=O)NC3CCN(Cc4ccccc4)CC3)cc2)cc1 0.347%
COc1ccc(OC)c(-n2cc3c(=O)n(C)c(=O)n(C)c3c2)c1 3.99%
COc1ccc(Nc2ncc(C(=O)N3CCN(c4ccccc4OC)CC3)c3ccccc23)cc1 -0.293%
Cc1csc(Nc2ccc(Cl)cc2)[n+]1-c1ccc(Cl)cc1 -0.358%
COc1cccc(CNC(=O)COc2cc(O)c3c(c2)OC(C)(C)CC3=O)c1 -0.256%
CCN(CC)CCN1C(=O)C(=O)/C(=C(/O)c2cnn(-c3ccccc3)c2C)C1c1cccs1 (configuration not stated) -0.143%
CSC1=NCCN1C(=O)c1ccc(S(=O)(=O)N2CCOCC2)cc1 -11.3%
CCOC(=O)C(CC)/C(C)=N\NC(=O)c1cccc(C)c1 (configuration not stated) -1.07%
COc1ccc(NC(=O)CN2C(=O)C(c3ccccc3)=NC23CCCCCC3)cc1OC 0.654%
CCNC(=O)c1sccc1-n1cccc1 2.45%
CCCN(CC(=O)NC(=O)NC1CCCCC1)CC(=O)Nc1cc(Cl)ccc1Cl -8.68%
COC(=O)c1ccc(OC(=O)c2nn(C)cc2Cl)c(OC)c1 -0.26%
CCC(=O)Nc1c(S(=O)(=O)c2ccccc2)c2nc3ccccc3nc2n1Cc1ccccc1 1.47%
Cc1cc(C)c(NC(=O)CSc2nc3ccncc3[nH]2)c(C)c1 -1.03%
O=C(O)c1cc2c(cc1NC(=O)c1c(F)cccc1Cl)OCCCO2 1.52%
CCN(CC)C(=O)CSc1nnc(-c2ccc(S(=O)(=O)NCc3ccccc3Cl)cc2)o1 -3.22%
Cc1ccc(C(=O)N/C(=C/c2ccco2)C(=O)NCCc2c[nH]c3ccccc23)cc1C 4.15%
Cc1ccc(NC(=O)CCC(=O)c2ccc(Br)cc2)cc1 2.53%
Cc1cccc(OCC(O)CN2CCN(CCN3C(=O)c4cccc5cccc(c45)C3=O)CC2)c1C (configuration not stated) 10.9%
O=[N+]([O-])C(=c1ccc2c(c1)N1C3=C(CCCC3)CC3CCCCC31N=2)[N+](=O)[O-] (configuration not stated) 0.873%
CCOc1ncccc1C(=O)NNC(=O)c1cccc(S(=O)(=O)Nc2ccccc2OC)c1 -1.34%
Cc1cc(N2CCN(c3ccc(F)cc3)CC2)n2ncnc2n1 9.32%
Cc1nc(NC2=NC(C(=O)Nc3ccc(Cl)cc3)CC(=O)N2)nc2ccccc12 (configuration not stated) 0.0715%
CC(=O)O[C@H]1CC[C@@]2(C)[C@@H](CC[C@@H]3[C@@H]2CC[C@]2(C)[C@@H](C(C)(C)O)C[C@@H]32)C1 -0.0227%
O=C(COC(=O)c1ccc(F)cc1F)Nc1ncccn1 0.688%
Cc1ccc(S(=O)(=O)Nc2nc(N)n(-c3ccccc3)n2)cc1 0.765%
CC(C)C1N=C2c3ccccc3N=C(SCC(=O)c3ccc(O)c(O)c3)N2C1=O (configuration not stated) -4.68%
CCCCCCCCn1c2c(c(=N)c3c1CCC3)CCCC2 11.8%
COc1ccc(CS(=O)/C(Cl)=C(/Cl)C(=O)Nc2ccc(OC)nc2)cc1 (configuration not stated) 0.612%
CC(C)OC(=O)C(C#N)c1nc2ccccc2nc1N1CCN(Cc2ccc3c(c2)OCO3)CC1 (configuration not stated) 3.11%
Cc1c([N+](=O)[O-])c(N)nn1C 2.13%
CCOC(=O)c1c(CNCc2ccccc2F)c2sc(C)cc2n1C 3.82%
CC(C)CC1NC(=O)c2cc(Cl)ccc2-n2c1nc1ccccc1c2=O (configuration not stated) 4.7%
C[C@@H]1C[C@@H]2O[C@H]2/C=C\C=C\C(=O)Cc2c(Cl)c(O)cc(O)c2C(=O)O1 1.29%
CC(=O)N[C@@H](C)C(=O)N1CCC(n2nccc2NC(=O)CCCc2ccccc2)CC1 0.0805%
O=C1C2C3C=CC(C3)C2C(=O)N1c1ccc(S(=O)(=O)Nc2nccs2)cc1 (configuration not stated) -2.11%
Cc1ccc(NC2=C(Cl)C(=O)OC2OC(=O)c2ccccc2C)cc1 (configuration not stated) 0.357%
O=C(CCc1nnc(Cc2ccc3c(c2)OCO3)o1)NCCc1ccccc1Cl 2.78%
CCCCN=C(N)/C(C(=O)OCC)=C(\O)c1ccc(OC)cc1 -0.581%
C=CC(COCc1ccccc1)N(Cc1ccccc1)S(=O)(=O)c1ccccc1Br (configuration not stated) 0.383%
CCn1c(SC(C)C(=O)Nc2ccc(N3CCOCC3)cc2)nnc1-c1ccco1 (configuration not stated) -0.0305%
Cc1ccc(O)c(/C=N/NC(=O)COc2ccc3c(C)cc(=O)oc3c2)c1 0.0027%
COc1ccccc1CNC(=O)CCCNS(=O)(=O)c1cccc2nsnc12 1.54%
O=S(=O)(NC1CCN(S(=O)(=O)c2ccc3c(c2)OCCO3)CC1)c1c(F)cccc1F 4.79%
COc1ccc(C(=O)C2CCCN(C(=O)c3cc(C)on3)C2)cc1F (configuration not stated) -1.09%
COc1cc2c(C(=O)N3CCN(C)CC3)c(CSc3ccccc3)n(C)c2cc1Br -0.599%
CCOC(=O)c1sc(NC(=O)CSc2nc3c(c(=O)n2-c2ccccc2)SCC3)c(C(=O)OCC)c1C -0.841%
CC(C)C(C)(C#N)NC(=O)CSc1nncn1-c1ccccc1 (configuration not stated) 1.82%
Cc1nc2nc(COc3ccccc3)[nH]n2c(=O)c1C 1.56%
CC1COC2C(O1)N(S(C)(=O)=O)CCN2S(C)(=O)=O (configuration not stated) -1.04%
Cc1ccc(-n2nc(C)c(C(=O)O)c2-n2cccc2)cc1 2.36%
Cc1cccc(NC(=O)N(Cc2cc3cc(C)cc(C)c3[nH]c2=O)CC2COCCO2)c1 (configuration not stated) 1.92%
NS(=O)(=O)c1ccc(NC(=S)NC(=O)c2cccnc2)cc1 0.624%
O=C(COC(=O)c1cccc(Cl)c1)NC1CCCCCCC1 0.694%
CCOC(=O)C1(CCOc2ccccc2)CCN(Cc2ccc(C#CCCO)cc2)CC1 -5.93%
COc1ccccc1/C=C/C(=O)OCC(=O)NC1CCCCCC1 -1.68%
CN(C(=O)CCn1c(=S)oc2ccccc21)C1CCCCC1 -0.0558%
Cc1ccc(NC(=O)Cn2cnc3c(OCc4ccccc4)ncnc32)cc1C 0.93%
CC(C)CN(C(=O)CSc1nncn1C)C1CCS(=O)(=O)C1 (configuration not stated) -1.91%
COc1ccc(C(=O)N2CCc3cc(OC)c(OC)cc3C2c2cccc([N+](=O)[O-])c2)cc1 (configuration not stated) -0.741%
COc1ccc(-c2[nH]ncc2CN(Cc2nccn2C)C(C)C)cc1F -2.1%
COc1cccc(CC2(CO)CCN(Cc3cnc(-c4cccc(C)c4)nc3)CC2)c1 4.24%
COc1cccc(/C=C(/CC(=O)Nc2ccc(N3CCOCC3)cc2)c2nc3ccccc3s2)c1 0.762%
CC(C)[C@@H]1NC(=O)c2cc([N+](=O)[O-])cc(I)c2NCCC[C@@H](C(=O)NC(CC(=O)O)C(N)=O)NC(=O)[C@H](CO)NC1=O (some centres not stated) -0.832%
CC(C)(CNC(=O)c1cc(=O)[nH]c2ccccc12)N1CCOCC1 4.29%
Cc1ccc(CN2CCN(Cc3ccccc3-c3ccco3)CC2CCO)o1 (configuration not stated) 9.71%
COCc1ccc(C(=O)NC2CC(C)(C)Cc3c2cnn3-c2ccc(C)cc2)o1 (configuration not stated) -0.305%
Fc1ccccc1CNC(=S)Nc1ccc(Cl)cc1 1.75%
COc1ccc(C(=O)NCC2CCCCC2)cc1S(=O)(=O)N1CCCC1 -1.57%
CCn1cc(C(=O)NCc2ccc(OC)cc2OC)c(=O)c2ccc(C)nc21 2.65%
COc1ccc(C2COC(=O)C2=N)c(NC(=O)c2ccccc2)c1 (configuration not stated) 2.76%
COc1ccc(C(CC(=O)Nc2ccc(C)cc2)NC(=O)C(F)(F)F)cc1 (configuration not stated) 6%
CCCCN(Cc1ccccc1)C(=O)C1CCN(Cc2sccc2C)CC1 1.08%
CC(=O)c1c(OCC(=O)N(C)C2CCCCC2)ccc2c(C)cc(=O)oc12 7.53%
Cc1ccc(NS(=O)(=O)c2ccc3c(c2)CC(=O)N3)cc1Cl -3.81%

Potency, active:
CCOc1ccc(NC(=O)c2ccc(NC(=O)COC(=O)c3ccc(NC(=O)CC#N)cc3)cc2)cc1 7.94 µM
